Data from PubChem BioAssay (Tox21).
Results filed as inconclusive are left out. The source made the active and inactive calls. Unless noted, calls follow the shape of the dose curve; as a rule, active = well fitted curve in the direction sought with a large enough effect in the repeat runs; inconclusive = weak or mixed curves; inactive = no such curve, though single readings can be large; an effect the other way counts as inactive or inconclusive.

How the values were obtained:
[1] = qHTS assay to test for compound auto fluorescence at 535 nm (green) in HEK293 cells (AID 720680)
[2] = qHTS assay to test for compound auto fluorescence at 460 nm (blue) in HEK293 cell free culture (AID 720681)
Summary of the method: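 Test compounds were pinned into cell-free culture medium (DMEM with 10% FBS) and fluorescence was read directly at Ex/Em 405/460 nm. Signals were expressed as fluorescence equivalents of triamterene, with DMSO vehicle as control.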

[3] = qHTS assay to test for compound auto fluorescence at 535 nm (green) in HEK293 cell free culture (AID 720682)
Summary of the method: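 DMEM + 10% FBS, cell-free; cpd or DMSO pinned in; Ex485/Em535 read; output as fluorescein-equivalent signal.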

[4] = qHTS assay to test for compound auto fluorescence at 590 nm (red) in HEK293 cell free culture (AID 720683)
Summary of the method: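 Tox21 10K library compounds were pinned into cell-free DMEM with 10% FBS and fluorescence was read at excitation 540 nm. Activity is expressed as Rose Bengal sodium equivalency.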

[5] = qHTS assay to test for compound auto fluorescence at 460 nm (blue) in HepG2 cell free culture (AID 720685)
Summary of the method: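 Cell-free plates of MEM plus 10% FBS received 23 nL compound or DMSO vehicle; blue-channel (405/460 nm) intensity scored against triamterene as reference fluorophore.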

[6] = qHTS assay to test for compound auto fluorescence at 535 nm (green) in HepG2 cell free culture (AID 720686)
[7] = qHTS assay to test for compound auto fluorescence at 460 nm (blue) in HepG2 cells (AID 720687)
Summary of the method: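 Cells (2,000/well in MEM with 10% FBS) attached overnight at 37 C, then were exposed to compound or DMSO for 1 hr at 37 C, 5% CO2. Fluorescence read at Ex/Em 405/460 nm, expressed as triamterene-equivalent signal.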

[8] = qHTS assay to identify small molecule antagonists of the glucocorticoid receptor (GR) signaling pathway - cell viability counter screen (AID 720693); also: nearly all actives have a fitted effect of over 55% in size
[9] = qHTS assay for identifying genotoxic compounds that show differential cytotoxicity against isogenic chicken DT40 cell lines with known DNA damage response pathways - wild type cell line (AID 743012); also: nearly all actives have a fitted effect of over 60% in size; also: potency is read from the fitted curve at half-maximal effect
Summary of the method: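 300 wt DT40 cells/well; cpd (DMSO) pintool-transferred after ~0.5 h at 37 C/5% CO2; 40 h incubation; CellTiter-Glo added, 30 min RT; luminescence read.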

[10] = qHTS assay for identifying genotoxic compounds that show differential cytotoxicity against isogenic chicken DT40 cell lines with known DNA damage response pathways - Rev3 mutant cell line (AID 743014); also: nearly all actives have a fitted effect of over 55% in size; also: potency is read from the fitted curve at half-maximal effect
[11] = qHTS assay to identify small molecule antagonists of the androgen receptor (AR) signaling pathway - cell viability counter screen (AID 743033; also: nearly all actives have a fitted effect of over 45% in size)
[12] = qHTS assay to identify small molecule antagonists of the androgen receptor (AR) signaling pathway using the MDA cell line - cell viability counter screen (AID 743041; also: nearly all actives have a fitted effect of over 45% in size)
Summary of the method: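 qHTS viability read-out; MDA-kb2 AR-luc; R1881-stimulated; 16 h exposure at 37C, 0% CO2; CellTiter-Fluor, 30 min; fluorescence intensity.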

[13] = qHTS assay for identifying genotoxic compounds that show differential cytotoxicity against isogenic chicken DT40 cell lines with known DNA damage response pathways - Rad54/Ku70 mutant cell line (AID 743015); also: nearly all actives have a fitted effect of over 60% in size; also: potency is read from the fitted curve at half-maximal effect
[14] = target: Androgen receptor (Homo sapiens) (UniProt P10275); experiment: qHTS assay to identify small molecule antagonists of the androgen receptor (AR) signaling pathway (AID 743035; active = well fitted inhibition curve with a large enough effect in the signal ratio in the repeat runs, not every such curve was filed as active; the % refers to the signal ratio)
Androgen receptor (Homo sapiens), sequence (P10275 whole entry, looked up): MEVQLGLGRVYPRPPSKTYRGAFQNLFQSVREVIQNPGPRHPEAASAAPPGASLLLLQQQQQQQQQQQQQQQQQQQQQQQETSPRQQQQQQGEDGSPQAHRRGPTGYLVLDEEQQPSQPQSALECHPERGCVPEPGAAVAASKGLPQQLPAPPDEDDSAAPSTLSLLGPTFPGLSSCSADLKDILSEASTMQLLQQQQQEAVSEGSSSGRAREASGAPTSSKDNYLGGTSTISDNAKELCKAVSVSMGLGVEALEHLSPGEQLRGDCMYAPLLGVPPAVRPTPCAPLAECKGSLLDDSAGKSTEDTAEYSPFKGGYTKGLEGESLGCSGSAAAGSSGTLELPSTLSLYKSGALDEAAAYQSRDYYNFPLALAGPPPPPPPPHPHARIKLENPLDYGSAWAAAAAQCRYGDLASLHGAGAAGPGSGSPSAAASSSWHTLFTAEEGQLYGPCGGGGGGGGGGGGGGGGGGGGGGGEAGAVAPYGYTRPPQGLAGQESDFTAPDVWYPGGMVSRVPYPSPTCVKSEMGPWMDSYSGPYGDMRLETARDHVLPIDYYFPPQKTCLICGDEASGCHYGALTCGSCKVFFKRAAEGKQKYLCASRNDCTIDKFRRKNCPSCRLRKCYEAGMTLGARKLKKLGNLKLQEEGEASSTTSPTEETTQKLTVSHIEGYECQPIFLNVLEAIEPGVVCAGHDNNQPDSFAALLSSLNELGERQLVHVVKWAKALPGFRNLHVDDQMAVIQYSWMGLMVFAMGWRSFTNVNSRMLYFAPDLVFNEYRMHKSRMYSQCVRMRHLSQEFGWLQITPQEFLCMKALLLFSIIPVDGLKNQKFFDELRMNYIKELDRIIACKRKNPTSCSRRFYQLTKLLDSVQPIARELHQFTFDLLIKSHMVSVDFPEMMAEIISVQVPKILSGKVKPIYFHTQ
Summary of the method: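 In this cell-based reporter screen, compounds were tested in concentration series against R1881-activated HEK293 cells expressing beta-lactamase under UAS control; after 16 h at 37C, FRET substrate was added and fluorescence read 2 h later.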

[15] = target: Androgen receptor (Homo sapiens) (UniProt P10275); experiment: qHTS assay to identify small molecule agonists of the androgen receptor (AR) signaling pathway (AID 743036; active = well fitted activation curve with a large enough effect in the signal ratio in the repeat runs, with a control signal flat, not every such curve was filed as active; the % refers to the signal ratio)
Summary of the method: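 Screening used 2,000 AR-bla HEK293 cells per well, treated 16 h at 37C with test compounds in DMSO alongside positive and DMSO-only controls; beta-lactamase activity was then read by LiveBLAzer B/G FRET fluorescence after 2 h at room temperature.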

[16] = target: Androgen receptor (Homo sapiens) (UniProt P10275); experiment: qHTS assay to identify small molecule agonists of the androgen receptor (AR) signaling pathway using the MDA cell line (AID 743040; also: nearly all actives have a fitted effect of over 20% in size)
Summary of the method: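 Agonist activity is measured as luciferase luminescence in human MDA-kb2 cells whose MMTV reporter responds to both AR and GR. Compounds in DMSO incubate 16 h at 37C, 0% CO2, and ONE-Glo is read after 30 min.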

[17] = target: Androgen receptor (Homo sapiens) (UniProt P10275); experiment: qHTS assay to identify small molecule antagonists of the androgen receptor (AR) signaling pathway using the MDA cell line (AID 743042; also: nearly all actives have a fitted effect of over 55% in size)
Summary of the method: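 MDA-kb2 cells (human breast carcinoma, stably carrying an MMTV-luciferase reporter responsive to AR and GR) were plated at 3,000 cells/well and preincubated 5 hr at 37C, then given compound plus R1881 agonist for 16 h. ONE-Glo luminescence was read.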

[18] = target: Glucocorticoid receptor (Homo sapiens) (UniProt P04150); experiment: qHTS assay to identify small molecule agonists of the glucocorticoid receptor (GR) signaling pathway (AID 720691; active = well fitted activation curve with a large enough effect in the signal ratio in the repeat runs, not every such curve was filed as active; the % refers to the signal ratio)
Glucocorticoid receptor (Homo sapiens), sequence (P04150 whole entry, looked up): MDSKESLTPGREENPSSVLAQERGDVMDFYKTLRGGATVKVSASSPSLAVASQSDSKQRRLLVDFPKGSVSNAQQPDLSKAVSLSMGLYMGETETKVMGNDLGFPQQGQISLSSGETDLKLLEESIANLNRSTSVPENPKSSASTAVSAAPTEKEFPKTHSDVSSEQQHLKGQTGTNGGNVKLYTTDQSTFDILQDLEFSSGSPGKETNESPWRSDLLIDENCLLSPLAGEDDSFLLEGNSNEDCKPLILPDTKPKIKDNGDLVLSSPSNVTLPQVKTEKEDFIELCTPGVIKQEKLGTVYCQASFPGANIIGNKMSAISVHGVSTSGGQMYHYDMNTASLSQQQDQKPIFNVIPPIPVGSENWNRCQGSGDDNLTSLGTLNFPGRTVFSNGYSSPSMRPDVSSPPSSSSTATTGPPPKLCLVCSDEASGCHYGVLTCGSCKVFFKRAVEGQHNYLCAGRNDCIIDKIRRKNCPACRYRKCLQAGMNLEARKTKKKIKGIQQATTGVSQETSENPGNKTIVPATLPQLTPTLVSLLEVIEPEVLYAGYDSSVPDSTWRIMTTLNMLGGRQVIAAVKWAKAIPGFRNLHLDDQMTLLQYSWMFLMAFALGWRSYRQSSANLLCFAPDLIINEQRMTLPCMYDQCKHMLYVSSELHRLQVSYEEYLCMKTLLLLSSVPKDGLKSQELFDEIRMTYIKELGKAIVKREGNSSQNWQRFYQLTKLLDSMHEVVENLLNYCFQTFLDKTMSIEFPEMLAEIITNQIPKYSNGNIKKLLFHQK
Summary of the method: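 A HeLa cervical cancer line expressing GR and a glucocorticoid response element-driven beta-lactamase gene is treated with compounds for 18 h; LiveBLAzer B/G FRET substrate is then applied and fluorescence read.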

[19] = target: Glucocorticoid receptor (Homo sapiens) (UniProt P04150); experiment: qHTS assay to identify small molecule antagonists of the glucocorticoid receptor (GR) signaling pathway (AID 720692; active = well fitted inhibition curve with a large enough effect in the signal ratio in the repeat runs, not every such curve was filed as active; the % refers to the signal ratio)
Summary of the method: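 GRE-bla HeLa line, dex-stimulated (5 nM final). Compound exposure 18 h, 37 C. Beta-lactamase FRET read after 2 h RT substrate.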

Measured: Potency

CCCCCCCCSC(=O)Oc1cc(Cl)nnc1-c1ccccc1
inactive: [1] | [2] | [3] | [4] | [5] | [6] | [7] | [8] | [11] | [12]
active: [9] 54.5 µM | [10] 54.5 µM

N[C@@H]1C[C@H]1c1ccccc1
inactive: [1] | [2] | [3] | [4] | [5] | [6] | [7] | [8] | [9] | [10] | [13] | [11] | [14] | [15] | [16] | [12] | [17]

CC[C@@H](CO)NC(=O)[C@@H]1C=C2c3cccc4[nH]cc(c34)C[C@H]2N(C)C1
inactive: [1] | [2] | [3] | [4] | [5] | [6] | [7] | [18] | [9] | [10] | [13] | [15] | [16] | [12]

CC(C)C(C)(N)C#N (stereo not drawn)
inactive: [1] | [2] | [3] | [4] | [5] | [6] | [7] | [18] | [8] | [9] | [10] | [13] | [11]

CC(=O)CN(CC(C)=O)N=O
inactive: [1] | [2] | [3] | [4] | [5] | [6] | [7] | [18] | [8] | [9] | [10] | [13] | [12]

C=C1C[C@@H]2[C@H](CC[C@]3(C)C(=O)CC[C@@H]23)[C@@]2(C)C=CC(=O)C=C12
inactive: [1] | [2] | [3] | [4] | [5] | [6] | [7] | [8] | [12]
active: [9] 7.5 µM | [10] 11.9 µM | [13] 13.3 µM

C=C1CC[C@@]2(O)[C@H]3Cc4ccc(O)c5c4[C@@]2(CCN3CC2CC2)[C@H]1O5
inactive: [1] | [2] | [3] | [4] | [5] | [6] | [7] | [18] | [9] | [13] | [11] | [12]

OCC(Cl)CCl (stereo not drawn)
inactive: [1] | [2] | [3] | [4] | [5] | [6] | [7] | [18] | [9] | [10] | [13] | [12]

COC(=O)c1ccc(CBr)cc1
inactive: [1] | [2] | [3] | [4] | [5] | [6] | [7] | [19] | [8] | [9] | [10] | [13] | [14] | [15] | [16] | [12] | [17]

Clc1nc(Cl)nc(Nc2ccccc2Cl)n1
inactive: [1] | [2] | [3] | [4] | [5] | [6] | [7] | [18] | [19] | [8] | [9] | [10] | [13] | [11]

O=C1CCCCC1Cl (stereo not drawn)
inactive: [1] | [2] | [3] | [4] | [5] | [6] | [7] | [8] | [9] | [10] | [13] | [11] | [12]

CCOC(=O)COc1ccc(Cl)cc1Cl
inactive: [1] | [2] | [3] | [4] | [5] | [6] | [7] | [8] | [9] | [10] | [13] | [11]

BrCCc1ccccc1
inactive: [1] | [2] | [3] | [4] | [5] | [6] | [7] | [18] | [19] | [8] | [9] | [10] | [13] | [11] | [12]

CN1C(=O)COc2c(C(=O)NC3CN4CCC3CC4)cc(Cl)cc21 (stereo not drawn)
inactive: [1] | [2] | [3] | [4] | [5] | [6] | [7] | [8] | [9] | [10] | [13] | [11] | [12]

CC(C)(N)Cc1ccc(Cl)cc1
inactive: [1] | [2] | [3] | [4] | [5] | [6] | [7] | [8] | [13] | [11] | [12]

O=C(O)CBr
inactive: [1] | [2] | [3] | [4] | [5] | [6] | [7] | [8] | [9] | [10] | [13] | [11] | [12]

CCC1(c2ccccc2)C(=O)N(COC)C(=O)N(COC)C1=O
inactive: [1] | [2] | [3] | [4] | [5] | [6] | [7] | [18] | [19] | [8] | [9] | [10] | [13] | [11] | [14] | [15] | [16] | [12] | [17]

OP(O)c1ccccc1
inactive: [1] | [2] | [3] | [4] | [5] | [6] | [7] | [18] | [19] | [9] | [10] | [13] | [11] | [14] | [15] | [16] | [12] | [17]

CON(C)C(=O)Nc1ccc(Br)cc1
inactive: [1] | [2] | [3] | [4] | [5] | [6] | [7] | [18] | [8] | [9] | [10] | [13] | [12]
